The whole screen tested about 69,000 compounds, of which about 8,600 (12%) showed an effect of 50% or more. The entries come from a sample that favours strong results as a whole.

Drawing on ChEMBL document CHEMBL4513216, “Probing the Open Global Health Chemical Diversity Library for Multistage-Active Starting Points for Next-Generation Antimalarials” (ACS Infect Dis, 2020), this text covers INHIBITION for 69 compounds.

In this experiment the test system is Plasmodium berghei. As to the kind of experiment: Screen against P. berghei liver stage (PbLuc), transformed with Luciferase, at 10uM. The format is functional, HepG2. Conditions: tested at 10 uM.
`Cc1ccc(N2CCCC3(COCCN(c4ccccn4)C3)C2)nn1` (centres undefined): the INHIBITION is 17.2%.

As for `CC(C(=O)NCc1ccnc(N2CCN(C)CC2)c1)S(C)(=O)=O` (centres undefined), the INHIBITION is on record as 23.333%.

`CC(C)c1nnc(N2C[C@H]3CC[C@@H](C2)N(CC2CCC2)C3)s1`: the INHIBITION is on record as 44.6%.

As for `O=C1CC[C@@H]2[C@@H](CCN2S(=O)(=O)C2CC2)N1CC1CC1`, the INHIBITION is recorded as 49.4%. For `O=C(NCCC1CN(C2CCCC2)CCO1)c1c[nH]c(=O)[nH]c1=O` (centres undefined) the value was 8.08%; for `COCc1nc2cc(NCc3nc(C)cs3)ccc2o1`, -17.6%; for `CCS(=O)(=O)Cc1nc(-c2cnn3c(C)cc(C)nc23)no1`, 70.5%. As for `Cc1ccccc1C(=O)N1CC(C(=O)NCC2CC2)C2(CCOCC2)C1` (centres undefined), the figure is -41.4%; as for `O=C(Nc1ccc(F)cc1)C(c1ccccc1)N1CCOCC1` (centres undefined), -3.94%. As for `O=C(CCC1CCCC1)N1C[C@@H]2CC[C@H]1CN(Cc1ccncc1)C2`, the figure is 27.6%.

Turning to `Cc1cc(C2CCCN(S(=O)(=O)N(C)C)C2)ccn1` (centres undefined), the INHIBITION is recorded as -20.6%. As for `CCCc1cncnc1N1CCC(NCc2cc3ccccc3[nH]2)CC1`, the figure is 88.2%. As for `Cc1csc(C2CCCN(C(=O)c3cccc4c3OCO4)C2)n1` (centres undefined), the figure is 27.6%; as for `CCN1CCn2c(C)cnc2C12CCN(C(=O)C(C)C)CC2`, -40.5%; as for `Cc1ccc(C(=O)N2C[C@H](N3CCOCC3)[C@@H]3OCCC[C@@H]32)cn1`, 50.3%. For `Cc1c(Cl)cc(C(=O)NCCc2ncnn2C)cc1Cl` the value was 42%; for `Cc1ccnc(NC(=O)C2CCCO2)c1` (centres undefined), 62.3%; for `Cc1ccoc1C(=O)N1C[C@H](OCc2cccnc2)[C@H]2OCCC[C@H]21`, 33.4%. `Fc1cccnc1N1CCOCC2(CCCN(c3nncs3)C2)C1` (centres undefined): the INHIBITION is 12.6%.

For the compound `CN(C)C1CCN(C(=O)C2SCCc3ccccc32)CC1` (centres undefined), the INHIBITION is given as 19.2%. For `O=C(NCCCN1CCOCC1)C(OC1CCCC1)c1ccccc1` (centres undefined) the value was -12.1%; for `CC(C)c1cc(NCc2csc(N(C)C)n2)nc(N)n1`, 87%; for `O=C(CCc1nnc(-c2ccsc2)o1)NCC1CCN(C2CC2)C1` (centres undefined), -6.04%.

In the case of `COc1ccc(C(C)NC(=O)c2nn(C)c(C)c2Br)cc1` (centres undefined), the INHIBITION came to 30.2%. As for `[O-][S+](CCN1CCc2[nH]nc(C(F)(F)F)c2C1)c1ccccc1` (centres undefined), the figure is 36.3%; as for `COc1cc(C)ccc1S(=O)(=O)N1CC[C@](C)(O)[C@H](C)C1`, 25.5%. As for `Cc1cc(=O)c2ccccc2n1CC1CCN(C(C)C)C1` (centres undefined), the figure is 53.9%; as for `Cn1nc2c(cc1=O)CN(Cc1coc(-c3ccc(F)cc3)n1)CC2`, -0.113%. Turning to `c1nc(CNC2CCOCC2)c2n1CCCN(CC1CC1)C2`, the INHIBITION is given as 45.1%. With `COc1ccc(C(=O)N2CCC(Oc3ccccc3)(C(=O)O)CC2)o1`, the INHIBITION is reported as 50.1%. With `CO[C@H]1C[C@@H](O)C12CCN(Cc1nc(C(F)(F)F)no1)CC2`, the INHIBITION is given as 41.2%. For `CCn1nc2c(cc1=O)CN(c1nc3ccccc3s1)CC2` the value was 37.7%. As for `O=C(C[C@@H]1COC[C@H]2CN(Cc3ccc(F)cc3)C[C@@H]12)N1CCCCO1`, the figure is -13.4%; as for `CCn1cnnc1C1CCN(C(=O)COc2ccccc2)CC1`, 53%; as for `Cc1csc(C2CCCCN2C(=O)c2cc(Cl)c[nH]2)n1` (centres undefined), -19.4%.

Regarding `O=C(NCCc1nccs1)c1cn(CCN2CCNCC2)nn1`, the INHIBITION is reported as -45%.

For the compound `CCn1cc2c(n1)C(COC)CN(C(=O)CCOc1ccccc1)C2` (centres undefined), the INHIBITION is reported as -37.9%. For `CCN1CCC2(CC1)CC(NCc1ccncc1)c1ccccc1O2` (centres undefined) the value was 43.9%; for `Cc1cnc(C)c(Oc2ccc(CN3CCCC3)cc2Cl)n1`, 89.4%; for `CC(C)c1noc(C(C)N2CCN(Cc3cccs3)CC2)n1` (centres undefined), 15.5%. For `Cn1nc(-c2ccc(Cl)cc2)c(Br)c1C(=O)O` the value was 65.6%; for `O=C(c1ccco1)N1CC[C@@H]2O[C@H](COCCN3CCCC3)CC[C@@H]21`, 24.1%. For `O=C1CNc2ncnc(Nc3cnn(Cc4cccc(F)c4)c3)c2N1` the value was -6.47%; for `O=S(=O)(NC[C@H]1OC[C@@H](NCc2cccs2)[C@@H]1O)c1ccccc1`, 51%; for `Cc1cnn(C(C)C(=O)NCC2CCN(c3cnn(C)c(=O)c3)CC2)c1` (centres undefined), -9.08%.

In the case of `CC(C(=O)NCCN1CCCCC1)n1cncn1` (centres undefined), the INHIBITION stood at -5.07%. For `c1csc(CN2CCC3(CC2)CCN(CC2CCOCC2)C3)n1` the value was -8.85%; for `NC(=O)C1(Cc2ccccc2-c2cncnc2)CCCNC1` (centres undefined), 12.915%; for `CN(Cc1nc(CC2CC2)no1)CC1COc2ccccc2O1` (centres undefined), 29.6%. Consider `CN(Cc1ccco1)[C@@H]1CN(C(=O)c2cnccn2)C[C@@H]2CCCO[C@@H]21`, for which the INHIBITION is listed as -2.17%. For `Cc1nn(C(C)C)cc1S(=O)(=O)N(C)Cc1nonc1C` the value was 11.8%; for `CC(=O)N1CCN(c2ncnc3cc4c(cc23)OCCO4)CC1`, 36.6%; for `Cc1cc(O)nc(C2CCCN(Cc3ccncc3)C2)n1` (centres undefined), 27.3%. Regarding `COc1ccc(CN(C)Cc2c(C)noc2C)c(Br)c1OC`, the INHIBITION was 26.8%.

Turning to `COc1ccc(C(C(=O)O)N(C)CCN2CCCC2)c(C)c1` (centres undefined), the INHIBITION stood at 52.8%. As for `CC(C)c1cc(CN2CCC(N)CC2)on1`, the figure is 41.2%; as for `O=C(NCc1cccnc1N1CCCC(O)C1)c1ccc2[nH]nnc2c1` (centres undefined), 18.6%. As for `CC(C)C1SCC(=O)Nc2c1c(O)nn2C1CCCCC1` (centres undefined), the figure is 74.4%; as for `Cc1cc(C(=O)NC2CCC3(CCC(=O)N3CC3CC3)CC2)no1` (centres undefined), -1.12%. As for `CC(=O)N1CCCC1c1nccc(C)n1` (centres undefined), the figure is 21.6%.

Take `Cc1nccn1CC1CCCN(C(=O)c2cnn(C)c2)C1` (centres undefined): the INHIBITION is given as 20.4%.

For `COc1ccc(CC(=O)NC2CCN(CC(F)F)CC2)cc1OC`, the INHIBITION is 14.4%.

With `O=C(c1cnc(O)cc1O)N1CCCC(CCc2ccccc2F)C1` (centres undefined), the INHIBITION is 15.8%. For `CN1CCc2nc(C3CCCN(S(=O)(=O)c4ccccc4)C3)ncc2C1` (centres undefined) the value was 29.85%. For `COc1ncccc1C(=O)NCCn1cnc(C)cc1=O` the value was -70.7%.

On to `Cc1c(C(C)N)cnn1-c1cccc2ccccc12` (centres undefined), for which the INHIBITION was determined as 7.24%. For `CN(C)c1ccc(-c2cc(C(=O)O)cc(S(=O)(=O)NC3CC3)c2)cc1` the value was 84.9%; for `c1cncc(NCCNC2CCSCC2)c1`, -22.8%; for `N#Cc1cccnc1NCc1ccc(S(=O)(=O)NC2CC2)cc1`, -15.2%.
